Among all 370,000 compounds or so, about 4,800 (1.3%) were called active.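 Rule for the calls: active = inhibition above about 21% made by adding two undisclosed values (limit read from the data); inactive = the rest.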 The entries come from a sample that favours actives as a whole.
The molecules below were run against Protein arginine N-methyltransferase 1 (Homo sapiens) (UniProt Q99873) (assay: PRMT1 methyltransferase inhibitors, primary screen, biochemical, fluorescence polarization (AID 652257)). Settings: recombinant PRMT1, activity-based probe fluorescence polarization; at 2.79 µM; stronger effect = higher value.
Chain of Protein arginine N-methyltransferase 1 (Homo sapiens) (Q99873 whole entry, looked up): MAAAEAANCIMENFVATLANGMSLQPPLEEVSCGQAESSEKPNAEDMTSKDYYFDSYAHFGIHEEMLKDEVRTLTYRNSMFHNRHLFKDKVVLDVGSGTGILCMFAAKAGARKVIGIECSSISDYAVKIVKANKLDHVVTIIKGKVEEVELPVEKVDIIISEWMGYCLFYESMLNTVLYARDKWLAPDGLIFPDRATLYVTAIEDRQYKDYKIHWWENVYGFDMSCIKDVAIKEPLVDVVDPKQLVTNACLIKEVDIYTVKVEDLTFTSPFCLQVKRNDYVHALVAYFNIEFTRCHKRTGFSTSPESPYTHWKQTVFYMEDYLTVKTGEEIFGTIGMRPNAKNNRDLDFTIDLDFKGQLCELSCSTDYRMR

SMILES | inhibition
O=S(=O)(Nc1n[nH]c(C(F)(F)F)n1)c1ccccc1 | -0.91% (inactive)
CCOC(=O)Cc1csc(SCC(=O)Nc2ccc(C)cc2F)n1 | 1.96% (inactive)
CC(CCN1CCC(C(O)(c2ccccc2)c2ccccc2)CC1)Oc1ccc(C(F)(F)F)cc1 (stereo not given) | 0.57% (inactive)
CCS(=O)(=O)Nc1cc(C(=O)OC)ccc1C(=O)OC | 4.51% (inactive)
CNc1cncc(-c2ccc(NS(C)(=O)=O)cc2)n1 | 4.53% (inactive)
COc1cccc(-c2nn(-c3ccccc3)cc2/C=C(\C#N)C(=O)NCCCn2ccnc2)c1 | -2.79% (inactive)
COc1ccc(C)cc1NC(=S)N1CCOCC1 | -1.44% (inactive)
O=C(NN1C(=O)C2C3C=CC(O3)C2C1=O)c1ccncc1 (stereo not given) | 3.88% (inactive)
CC(c1ccc(N)cc1)c1cn(C)c2ccccc12 (stereo not given) | -3.45% (inactive)
C=CCSC1=C(C#N)C(c2cc(Br)c(O)c(OC)c2)CC(=O)N1 (stereo not given) | 23.6% (active)
Cc1cc2c(c(=O)n1C)C(C(C)C)C(C#N)=C(N)O2 (stereo not given) | 2.55% (inactive)
CC(=O)NC1=NC(=O)CS1 | 71.7% (active)
CCN1C(=O)N[C@@H]2C[C@H](C(=O)N3CCCC3)[C@H](C)[C@H](c3ccccc3)C[C@@H]21 | -4.4% (inactive)
Cc1ccc(-n2c(SCC(=O)Nc3ccc(S(=O)(=O)Nc4nccs4)cc3)nnc2-c2cccnc2)cc1 | -3.77% (inactive)
NC(=O)NC(=O)CSc1nc2cc([N+](=O)[O-])ccc2n1-c1cccc(C(F)(F)F)c1 | -3.17% (inactive)
COc1ccc(N2C(=O)/C(=C\c3ccco3)N=C2SCC(N)=O)cc1Cl | 25.5% (active)
O=C1/C(=C/c2cccs2)SC(=S)N1C1CCS(=O)(=O)C1 (stereo not given) | 0.87% (inactive)
C=C(C)CNC(=S)/N=c1\scc(C)n1CC | 2.72% (inactive)
Cc1ccc(-n2c(SCC(=O)Nc3cccc4ccccc34)nnc2-c2ccccn2)cc1 | -1.87% (inactive)
CCOC(=O)c1c(N=CN(C)C)c(C#N)c2n1CCCC2 | -2.76% (inactive)
O=C(O)c1cc(S(=O)(=O)N2CCCCCC2)c(Cl)cc1Cl | -2.22% (inactive)
COc1ccc(CN2C(=O)N3Cc4cc(OC)ccc4C3CS2(=O)=O)cc1 (stereo not given) | 3.9% (inactive)

SMILES | inhibition
CC1(C(=O)NCc2ccc3c(c2)OCO3)CCN1CCc1ccccc1 (stereo not given) | -4.72% (inactive)
Cc1ccc(OCC(=O)c2cc(C)n(Cc3ccco3)c2C)c([N+](=O)[O-])n1 | 1.18% (inactive)
CN(C)S(=O)(=O)c1cccc(-c2nn(-c3ccccc3)cc2/C=C2\SC(=S)N(CC(=O)O)C2=O)c1 | 28.2% (active)
Cc1ccc(OS(=O)(=O)c2ccc(-c3csc(C)n3)s2)c(C)c1 | 27.8% (active)
C=CC1=C(C(=O)O)N2C(=O)[C@@H](NC(=O)/C(=N/OCC(=O)O)c3csc(N)n3)[C@H]2SC1 | 28.6% (active)
Cc1cc(C)cc(NC(=O)N2CCC(N(C)CCC(C)C)CC2)c1 | -0.26% (inactive)
CC[C@@H](CCC(=O)N(c1ccccc1)c1ccccc1)C1CC1 | -2.74% (inactive)
CCOc1ccc(Oc2c(Cl)cnn(-c3ccc(C)cc3)c2=O)cc1 | -1.68% (inactive)
Cc1nn(-c2ncccn2)c2c1C(=O)CC(C)(C)C2Br (stereo not given) | -1.26% (inactive)
CC1CCC(NS(=O)(=O)c2ccc3c(c2)CC(=O)N3)CC1 (stereo not given) | 2.71% (inactive)
C/C(CC(=O)N1CCN(C=O)CC1)=N\NC(=O)c1ccc(Br)cc1 | 2.11% (inactive)
CCCn1c(C(Cc2ccccc2)NC(=O)COC)nc2ccccc21 (stereo not given) | 21.6% (active)
O=C(C1CC(=O)N(c2ccc(F)cc2)C1)N1CCN(c2ccccc2)CC1 (stereo not given) | -0.62% (inactive)
O=C(NC(=S)Nc1cccc(-c2ccc(CO)o2)c1)c1cccs1 | 21.4% (active)
O=C(CCCCCN1C(=O)C2C3C=CC(C3)C2C1=O)Nc1ccccc1 (stereo not given) | -2.78% (inactive)
Cc1c(NS(=O)(=O)c2cccc(C(=O)Nc3ccc(SC(F)F)cc3)c2)c(=O)n(-c2ccccc2)n1C | 21.1% (active)
CC(=O)Oc1ccc(C(C)=O)c2c1OCCO2 | -0.56% (inactive)
COc1cc2[nH]c(=S)n(Cc3ccc(F)cc3)c(=O)c2cc1OC | 1.22% (inactive)
O=c1[nH]c2ccccc2n2c(-c3ccccc3)nnc12 | 85.2% (active)
O=C1CC(Sc2ncn[nH]2)C(=O)N1c1ccccc1 (stereo not given) | 60.4% (active)
COC(=O)CC1CCc2cc(C)cc(C(CC(C)C)NC(=O)[C@H](CC(C)C)NC(=O)OCc3ccccc3)c2O1 (stereo not given in full) | -2.67% (inactive)
CN(C)S(=O)(=O)c1ccc(N/C=C(\[N+](=O)[O-])S(=O)(=O)c2ccccc2)cc1 | 1.43% (inactive)

SMILES | inhibition
CCOc1ccc(-n2c(SCC(=O)Nc3cc(C)c(NC(=O)c4ccccc4)cc3OC)nnc2-c2cccc(Cl)c2)cc1 | 7.2% (inactive)
Cc1c[nH]c2cccc(-c3ccc(Cl)cc3)c12 | -0.29% (inactive)
CCCCn1c(N)c(N(CCOC)C(=O)c2oc3ccc(OC)cc3c2C)c(=O)[nH]c1=O | -1% (inactive)
C[C@@H](NC(=O)c1ccccc1OCC(=O)Nc1ccc(I)cc1)C(=O)N(C)Cc1ccccc1 | -0.05% (inactive)
C=CCC(NCc1ccco1)c1ccc(OC)cc1 (stereo not given) | -0.85% (inactive)
COC(=O)C1CN(CCc2ccccc2)CCS(=O)(=O)N1Cc1cccc(Cl)c1 (stereo not given) | 4.71% (inactive)
COc1cc(CN2CC(C)CC(C)C2)cc([N+](=O)[O-])c1O (stereo not given) | -0.22% (inactive)
CCc1nc2c(OCC(N)=O)cccn2c1N(C)C(=O)c1ccc(OC)cc1 | -1.98% (inactive)
Cc1cc2nc(-c3ccco3)c(Cc3cccc(F)c3)n2c(C)c1Br | 36.5% (active)
Nn1c(SCC(=O)N2c3ccccc3Sc3ccccc32)nnc1-c1n[nH]c2c1CCC2 | 5.44% (inactive)
Cc1cc(NS(=O)(=O)c2ccc(NC(=S)NC(=O)c3ccc(F)cc3Cl)cc2)no1 | -2.11% (inactive)
O=C(OCC#CCSc1nnc(-c2ccco2)o1)c1ccc(F)cc1 | -2.56% (inactive)
Cc1cc(NC(=O)CSCC(=O)NC(C)c2ccccc2)no1 (stereo not given) | -1.57% (inactive)
Cc1c(C(C)c2ccccc2O)[nH]c2ccccc12 (stereo not given) | 2.86% (inactive)
O=C(c1ccc[nH]c1=S)N1CCN(S(=O)(=O)c2ccc(Br)cc2Cl)CC1 | 31.8% (active)
CC(NCc1nc2ccccc2n1C)C12CC3CC(CC(C3)C1)C2 (stereo not given) | 5.86% (inactive)
CCOC(=O)c1cnc(SCC(=O)Nc2ccccc2C(=O)OC)nc1N | -1.74% (inactive)
COc1ccc(S[C@]2(C(=O)N(C)C)CC(=O)N(c3ccc(OC)cc3)[C@@H]2c2ccc(OC)cc2)cc1 | -1.57% (inactive)
Cc1nc(CNc2ncnc3ccc(-c4ccc5c(c4)OCO5)cc23)cs1 | 6.73% (inactive)
O=C(Nc1cc(Cl)cc(Cl)c1)OCCN1CCCC12CCC(c1ccccc1)CC2 (stereo not given) | -4.6% (inactive)
N#C/C(=C\c1ccccc1)c1n[nH]c(Cn2cncn2)n1 | -3.96% (inactive)
CC(C(=O)Nc1ccc(O)c(C(=O)O)c1)N1C(=O)/C(=C/c2cccs2)SC1=S (stereo not given) | 26.4% (active)

SMILES | inhibition
COC(=O)C(C(=O)OC)c1ccccc1NS(=O)(=O)c1cccc2ccccc12 | -4.23% (inactive)
CCOc1cc(/C=N/n2cnnc2)c(Br)cc1O | 4.53% (inactive)
O=C(CCCCCN1C(=O)C2C3C=CC(C3)C2C1=O)Nc1ccccn1 (stereo not given) | -1.78% (inactive)
COc1ccc(-c2cc3c(c4c2ccn4C)C2CCC3C2)cn1 (stereo not given) | 32.2% (active)
CCCCC(=O)NC(c1ccc(OC)c(OC)c1)c1ccc2cccnc2c1O (stereo not given) | -1.04% (inactive)
Cc1ccc(OCc2nnc(SC/C=C/c3ccccc3)n2Cc2ccco2)cc1 | -0.38% (inactive)
CCOc1ccc(C(=O)CCN2CCOCC2)cc1 | 21.4% (active)
CC(C)OC(=O)c1sc2nc3c(cc2c1N)C(=O)CCC3 | 0.71% (inactive)
O=C(NCCC1=CCCCC1)C1CCN(S(=O)(=O)c2ccc(Cl)s2)CC1 | 2.95% (inactive)
COc1ccc(-n2c(COc3ccc(C)cc3)nnc2SCC(=O)Nc2ccc(Oc3ccccc3)cc2)cc1 | -3.87% (inactive)
CN1c2ccc(C=O)c3c(C=O)ccc(c23)N(C)C1(C)C | 68.8% (active)
Cc1cccc(NC(=O)C[C@H]2CC[C@H]3[C@@H](COc4ccc(NC(=O)Nc5ccccc5)cc4C(=O)N3C)O2)c1 | 0.26% (inactive)
CCCCNC(=O)C[C@H]1C(=O)N(Cc2ccc(OC)cc2)C2=CCCC[C@@]21C(=O)OCC | 2.73% (inactive)
Cc1cccc(C)c1NC(=O)C(c1cccc(F)c1)N1CCN(C)CC1 (stereo not given) | -4.4% (inactive)
CC(=O)N1CCc2cc(S(=O)(=O)NCCC(=O)N3CCCC3)ccc21 | 0.09% (inactive)
CCN(C(=O)CSc1nnc(-c2ccc(OC(F)F)cc2)n1N)C1CCS(=O)(=O)C1 (stereo not given) | -3.24% (inactive)
Clc1ccccc1CSc1nnc(-c2ccco2)c(-c2ccco2)n1 | 45.8% (active)
Brc1ccccc1C1N=C(c2ccccc2)NO1 (stereo not given) | 3.27% (inactive)
CC(C)n1c(-c2ccncc2)n[nH]c1=S | -2.82% (inactive)
